From the supplement of paper PMC11732987, “Enantioselective OTUD7B fragment discovery through chemoproteomics screening and high-throughput optimisation” (Communications Chemistry, 2025)

Legend:
Experiment in all cases: log2 ratio of Biotin-Ahx-Ub-VS probe labelling (fragment/DMSO); higher = less target engagement (more negative = stronger competition), active = hit call of the paper (q ≤ 0.05, log2 ratio ≤ -1)
Settings in all cases: compound concentration: 200 uM; treatment time: 3 h
USP34 = USP34 (UniProt Q70CQ2)
How it was run: (§1)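 Each value is an average log2 ratio of fragment to vehicle, tested by unpaired t-test. The underlying Spectronaut label-free quantities were global-median-normalised, and only proteins with ≥2 unique peptides were included. Triplicate HEK293T lysate samples (495 µg) were exposed to fragment at 200 µM or vehicle for 3 h, then to Biotin-Ahx-Ub-VS at 0.5 µM final for 1 h, before NeutrAvidin enrichment of labelled DUBs, LysC and trypsin digestion, and diaPASEF LC-MS/MS.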

USP36 = target: T1, USP36 (UniProt Q9P275)
T1 sequence (whole entry): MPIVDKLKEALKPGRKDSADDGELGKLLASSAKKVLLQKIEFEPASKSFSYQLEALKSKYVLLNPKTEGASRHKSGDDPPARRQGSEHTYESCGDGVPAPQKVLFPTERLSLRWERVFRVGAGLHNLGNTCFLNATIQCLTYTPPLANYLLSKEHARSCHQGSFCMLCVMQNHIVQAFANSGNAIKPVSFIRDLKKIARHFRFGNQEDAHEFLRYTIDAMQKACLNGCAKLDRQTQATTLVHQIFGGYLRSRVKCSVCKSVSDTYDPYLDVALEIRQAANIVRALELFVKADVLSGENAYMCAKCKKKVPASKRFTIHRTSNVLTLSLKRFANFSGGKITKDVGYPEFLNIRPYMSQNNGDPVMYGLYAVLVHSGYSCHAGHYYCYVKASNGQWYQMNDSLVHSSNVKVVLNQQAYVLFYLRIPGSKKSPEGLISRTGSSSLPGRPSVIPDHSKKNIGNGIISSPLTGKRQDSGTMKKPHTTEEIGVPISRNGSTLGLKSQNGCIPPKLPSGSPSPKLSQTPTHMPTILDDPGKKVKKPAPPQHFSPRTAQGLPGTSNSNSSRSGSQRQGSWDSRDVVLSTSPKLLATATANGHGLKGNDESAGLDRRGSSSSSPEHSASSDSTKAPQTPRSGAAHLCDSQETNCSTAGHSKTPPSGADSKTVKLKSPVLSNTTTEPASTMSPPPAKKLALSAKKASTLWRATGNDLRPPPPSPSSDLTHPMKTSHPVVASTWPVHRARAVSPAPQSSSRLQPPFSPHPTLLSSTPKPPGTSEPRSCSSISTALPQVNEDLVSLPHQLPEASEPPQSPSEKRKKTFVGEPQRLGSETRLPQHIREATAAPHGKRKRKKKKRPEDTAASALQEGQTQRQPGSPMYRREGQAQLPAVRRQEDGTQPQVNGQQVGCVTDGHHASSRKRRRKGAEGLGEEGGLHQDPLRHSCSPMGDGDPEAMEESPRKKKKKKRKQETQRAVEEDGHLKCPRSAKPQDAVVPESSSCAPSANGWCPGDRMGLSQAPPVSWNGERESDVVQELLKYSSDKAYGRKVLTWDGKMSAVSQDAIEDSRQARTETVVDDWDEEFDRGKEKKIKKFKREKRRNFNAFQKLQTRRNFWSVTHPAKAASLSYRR
How it was run: as §1

USP38 = target: T2, USP38 (UniProt Q8NB14)
T2 sequence (whole entry): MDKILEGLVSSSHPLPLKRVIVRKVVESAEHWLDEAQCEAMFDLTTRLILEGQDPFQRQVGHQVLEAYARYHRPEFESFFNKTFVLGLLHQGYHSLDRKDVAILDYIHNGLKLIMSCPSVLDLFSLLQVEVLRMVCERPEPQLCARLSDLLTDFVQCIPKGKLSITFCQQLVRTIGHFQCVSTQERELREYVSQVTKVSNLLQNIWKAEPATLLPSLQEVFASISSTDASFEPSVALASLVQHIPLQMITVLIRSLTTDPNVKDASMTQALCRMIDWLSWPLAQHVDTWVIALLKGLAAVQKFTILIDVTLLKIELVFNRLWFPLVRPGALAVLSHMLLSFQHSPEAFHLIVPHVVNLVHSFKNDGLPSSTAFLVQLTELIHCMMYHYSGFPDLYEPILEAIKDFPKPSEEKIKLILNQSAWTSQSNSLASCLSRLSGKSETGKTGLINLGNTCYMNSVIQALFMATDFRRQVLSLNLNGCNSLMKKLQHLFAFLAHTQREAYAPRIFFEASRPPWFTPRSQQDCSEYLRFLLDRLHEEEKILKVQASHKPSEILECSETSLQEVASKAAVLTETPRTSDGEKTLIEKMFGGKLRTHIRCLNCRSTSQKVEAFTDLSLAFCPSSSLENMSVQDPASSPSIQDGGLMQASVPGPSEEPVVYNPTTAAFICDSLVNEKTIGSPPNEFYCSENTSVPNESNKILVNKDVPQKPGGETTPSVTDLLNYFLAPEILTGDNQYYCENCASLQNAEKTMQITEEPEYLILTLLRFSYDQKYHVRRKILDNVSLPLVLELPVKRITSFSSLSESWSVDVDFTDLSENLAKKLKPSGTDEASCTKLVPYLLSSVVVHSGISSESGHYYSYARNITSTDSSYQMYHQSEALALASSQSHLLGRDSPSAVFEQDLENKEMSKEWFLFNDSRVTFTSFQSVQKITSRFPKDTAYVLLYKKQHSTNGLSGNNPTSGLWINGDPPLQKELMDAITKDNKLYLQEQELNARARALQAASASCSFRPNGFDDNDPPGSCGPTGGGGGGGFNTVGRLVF
How it was run: as §1

USP39 = target: T3, USP39 (UniProt Q53GS9)
T3 sequence (whole entry): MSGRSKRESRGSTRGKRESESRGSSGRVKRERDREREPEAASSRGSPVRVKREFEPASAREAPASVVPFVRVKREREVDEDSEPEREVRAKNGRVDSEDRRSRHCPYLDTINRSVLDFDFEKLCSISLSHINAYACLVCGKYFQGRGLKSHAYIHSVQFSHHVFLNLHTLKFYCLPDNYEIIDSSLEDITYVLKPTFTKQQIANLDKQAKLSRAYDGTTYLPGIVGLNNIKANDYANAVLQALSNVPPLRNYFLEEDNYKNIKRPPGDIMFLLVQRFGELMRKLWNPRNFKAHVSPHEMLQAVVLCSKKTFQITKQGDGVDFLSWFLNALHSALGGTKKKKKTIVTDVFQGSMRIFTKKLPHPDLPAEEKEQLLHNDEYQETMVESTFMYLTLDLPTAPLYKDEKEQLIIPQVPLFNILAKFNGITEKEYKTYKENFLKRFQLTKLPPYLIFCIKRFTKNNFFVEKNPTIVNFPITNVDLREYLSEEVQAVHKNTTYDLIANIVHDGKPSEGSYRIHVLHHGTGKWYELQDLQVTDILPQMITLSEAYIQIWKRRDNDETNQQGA
How it was run: as §1

USP4 = target: T4, USP4 (UniProt Q13107)
T4 sequence (whole entry): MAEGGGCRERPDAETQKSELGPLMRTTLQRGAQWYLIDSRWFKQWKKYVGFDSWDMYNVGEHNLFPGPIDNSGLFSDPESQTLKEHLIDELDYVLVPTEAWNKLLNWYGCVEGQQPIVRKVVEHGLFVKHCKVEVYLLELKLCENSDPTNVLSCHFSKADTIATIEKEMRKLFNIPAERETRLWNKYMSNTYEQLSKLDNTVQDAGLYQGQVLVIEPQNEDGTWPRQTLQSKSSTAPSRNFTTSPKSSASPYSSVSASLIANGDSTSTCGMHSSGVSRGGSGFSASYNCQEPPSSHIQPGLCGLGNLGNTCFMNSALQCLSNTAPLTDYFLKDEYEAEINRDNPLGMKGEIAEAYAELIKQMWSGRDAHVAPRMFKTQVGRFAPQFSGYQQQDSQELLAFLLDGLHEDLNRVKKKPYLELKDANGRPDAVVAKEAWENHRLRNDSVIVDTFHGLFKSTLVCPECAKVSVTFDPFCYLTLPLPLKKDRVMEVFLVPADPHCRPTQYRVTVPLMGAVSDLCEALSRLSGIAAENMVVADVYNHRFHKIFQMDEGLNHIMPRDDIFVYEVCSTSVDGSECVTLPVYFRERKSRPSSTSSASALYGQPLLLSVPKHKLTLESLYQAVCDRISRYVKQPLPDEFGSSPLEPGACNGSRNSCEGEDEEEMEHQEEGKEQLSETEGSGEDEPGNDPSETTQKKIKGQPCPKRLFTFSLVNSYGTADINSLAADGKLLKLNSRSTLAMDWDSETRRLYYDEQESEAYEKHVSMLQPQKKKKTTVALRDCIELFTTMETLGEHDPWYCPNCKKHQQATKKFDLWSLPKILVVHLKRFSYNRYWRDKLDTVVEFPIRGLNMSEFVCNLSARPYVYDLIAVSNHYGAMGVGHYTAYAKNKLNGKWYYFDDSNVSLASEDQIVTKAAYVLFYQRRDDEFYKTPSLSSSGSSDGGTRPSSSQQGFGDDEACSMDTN
How it was run: as §1

Measured: log2 ratio of Biotin-Ahx-Ub-VS probe labelling

USP34, sequence (Q70CQ2 whole entry, the tested form may be a part): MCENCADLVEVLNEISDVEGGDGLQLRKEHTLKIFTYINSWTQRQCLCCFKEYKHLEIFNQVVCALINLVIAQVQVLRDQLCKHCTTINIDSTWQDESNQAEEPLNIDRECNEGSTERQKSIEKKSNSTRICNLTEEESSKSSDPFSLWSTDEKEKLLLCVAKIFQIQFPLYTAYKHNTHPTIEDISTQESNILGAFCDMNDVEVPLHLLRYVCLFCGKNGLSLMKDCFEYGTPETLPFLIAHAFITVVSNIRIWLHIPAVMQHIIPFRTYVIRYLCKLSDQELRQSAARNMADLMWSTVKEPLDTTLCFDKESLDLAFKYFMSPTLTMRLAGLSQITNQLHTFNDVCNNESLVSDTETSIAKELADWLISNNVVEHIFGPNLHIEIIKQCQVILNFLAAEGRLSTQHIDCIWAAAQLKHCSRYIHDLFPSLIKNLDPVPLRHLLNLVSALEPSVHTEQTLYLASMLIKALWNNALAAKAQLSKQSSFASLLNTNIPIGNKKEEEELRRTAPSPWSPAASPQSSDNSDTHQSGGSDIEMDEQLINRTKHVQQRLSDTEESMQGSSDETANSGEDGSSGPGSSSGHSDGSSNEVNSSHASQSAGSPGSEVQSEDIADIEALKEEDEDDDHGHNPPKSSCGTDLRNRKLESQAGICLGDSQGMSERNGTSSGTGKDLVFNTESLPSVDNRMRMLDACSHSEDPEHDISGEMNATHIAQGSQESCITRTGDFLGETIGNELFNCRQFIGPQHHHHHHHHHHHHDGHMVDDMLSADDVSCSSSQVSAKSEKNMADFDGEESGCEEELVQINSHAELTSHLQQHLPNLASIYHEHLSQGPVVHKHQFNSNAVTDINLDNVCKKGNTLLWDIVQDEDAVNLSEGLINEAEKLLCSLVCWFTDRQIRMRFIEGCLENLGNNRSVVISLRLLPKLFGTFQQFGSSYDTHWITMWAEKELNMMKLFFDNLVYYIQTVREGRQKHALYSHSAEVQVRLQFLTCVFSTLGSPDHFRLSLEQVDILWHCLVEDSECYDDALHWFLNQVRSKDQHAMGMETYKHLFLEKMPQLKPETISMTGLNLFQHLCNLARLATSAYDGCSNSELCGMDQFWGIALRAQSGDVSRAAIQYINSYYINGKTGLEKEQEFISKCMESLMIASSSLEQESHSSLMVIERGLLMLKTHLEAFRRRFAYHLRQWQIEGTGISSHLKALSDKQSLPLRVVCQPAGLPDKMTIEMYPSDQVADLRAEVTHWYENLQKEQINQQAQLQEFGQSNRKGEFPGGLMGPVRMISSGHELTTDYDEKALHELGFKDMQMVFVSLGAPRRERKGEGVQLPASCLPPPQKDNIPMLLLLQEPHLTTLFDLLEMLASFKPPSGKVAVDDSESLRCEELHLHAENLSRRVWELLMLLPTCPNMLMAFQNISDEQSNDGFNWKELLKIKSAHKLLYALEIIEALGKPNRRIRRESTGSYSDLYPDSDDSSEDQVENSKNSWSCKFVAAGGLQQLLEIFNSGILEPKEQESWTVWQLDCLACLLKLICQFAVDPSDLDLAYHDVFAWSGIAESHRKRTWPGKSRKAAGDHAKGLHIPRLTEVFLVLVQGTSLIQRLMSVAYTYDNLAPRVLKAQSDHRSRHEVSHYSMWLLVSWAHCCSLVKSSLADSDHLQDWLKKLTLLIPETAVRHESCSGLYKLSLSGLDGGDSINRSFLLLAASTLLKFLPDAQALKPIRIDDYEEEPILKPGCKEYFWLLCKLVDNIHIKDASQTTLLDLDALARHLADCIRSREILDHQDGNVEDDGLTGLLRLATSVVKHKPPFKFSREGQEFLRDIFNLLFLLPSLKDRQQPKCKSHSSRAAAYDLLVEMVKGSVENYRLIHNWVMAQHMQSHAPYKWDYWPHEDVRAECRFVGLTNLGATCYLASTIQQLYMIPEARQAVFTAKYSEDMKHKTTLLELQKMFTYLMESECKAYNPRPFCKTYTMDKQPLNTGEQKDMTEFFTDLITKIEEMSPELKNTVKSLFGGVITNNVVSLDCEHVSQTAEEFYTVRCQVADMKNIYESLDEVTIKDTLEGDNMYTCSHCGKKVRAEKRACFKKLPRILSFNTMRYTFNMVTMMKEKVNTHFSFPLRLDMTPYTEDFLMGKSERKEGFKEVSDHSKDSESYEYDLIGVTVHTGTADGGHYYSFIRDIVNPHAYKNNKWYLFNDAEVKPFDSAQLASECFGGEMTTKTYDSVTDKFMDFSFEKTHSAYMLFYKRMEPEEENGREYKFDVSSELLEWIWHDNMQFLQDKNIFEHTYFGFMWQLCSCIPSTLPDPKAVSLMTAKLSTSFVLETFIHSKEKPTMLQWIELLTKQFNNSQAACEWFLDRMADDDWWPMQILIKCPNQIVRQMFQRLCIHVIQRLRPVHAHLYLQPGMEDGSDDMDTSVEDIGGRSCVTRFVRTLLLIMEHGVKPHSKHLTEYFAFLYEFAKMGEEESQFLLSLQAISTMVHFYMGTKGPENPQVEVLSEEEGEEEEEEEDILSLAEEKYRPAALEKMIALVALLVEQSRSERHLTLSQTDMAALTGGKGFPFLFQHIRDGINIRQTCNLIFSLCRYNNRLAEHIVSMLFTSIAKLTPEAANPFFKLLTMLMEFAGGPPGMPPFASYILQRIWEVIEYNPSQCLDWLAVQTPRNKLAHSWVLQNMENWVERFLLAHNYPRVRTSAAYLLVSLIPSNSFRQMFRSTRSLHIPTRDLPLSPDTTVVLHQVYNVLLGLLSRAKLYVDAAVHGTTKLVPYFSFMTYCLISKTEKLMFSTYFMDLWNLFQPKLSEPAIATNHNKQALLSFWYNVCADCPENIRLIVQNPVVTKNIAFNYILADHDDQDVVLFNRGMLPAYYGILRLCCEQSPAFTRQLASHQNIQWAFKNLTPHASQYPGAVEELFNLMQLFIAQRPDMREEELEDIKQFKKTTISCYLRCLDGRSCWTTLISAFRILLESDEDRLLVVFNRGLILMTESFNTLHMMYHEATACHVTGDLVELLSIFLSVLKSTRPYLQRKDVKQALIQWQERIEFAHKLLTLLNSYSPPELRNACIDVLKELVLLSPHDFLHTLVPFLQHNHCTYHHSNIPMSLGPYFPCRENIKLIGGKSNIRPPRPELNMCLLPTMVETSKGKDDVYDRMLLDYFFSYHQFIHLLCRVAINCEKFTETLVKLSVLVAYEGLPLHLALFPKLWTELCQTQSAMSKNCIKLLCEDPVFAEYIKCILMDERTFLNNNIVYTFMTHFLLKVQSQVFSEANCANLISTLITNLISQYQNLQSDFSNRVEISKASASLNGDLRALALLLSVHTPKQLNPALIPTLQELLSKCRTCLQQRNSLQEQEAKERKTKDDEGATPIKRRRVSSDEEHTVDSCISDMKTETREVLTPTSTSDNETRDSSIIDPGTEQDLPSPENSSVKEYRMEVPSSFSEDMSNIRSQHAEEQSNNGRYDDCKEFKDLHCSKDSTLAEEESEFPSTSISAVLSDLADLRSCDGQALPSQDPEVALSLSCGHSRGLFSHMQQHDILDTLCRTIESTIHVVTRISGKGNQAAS

O=C(CCl)N1CCCC2CCCCC21 (stereo not given)
inactive: USP34 -0.14 | USP36 -0.176 | USP38 -0.0442 | USP39 -0.107 | USP4 -0.14
